Structures are written as SMILES. Records with an inconclusive call do not appear. Unmarked numbers belong to inactive results. Active and inactive are the calls of the source. The call rests on the fitted dose curve; in most records, active means well fitted cell-killing curve with a large enough effect; inconclusive means small, poorly fitted or top-dose-only effect, or effect the other way; inactive means no such curve, though single readings can be large or run the other way. *1 amine or outer side, *2 acyl side, *3 side chain or, on linkers, in order; H or OH if unused. Where a SMILES comes first, the peptide text is derived from it. Bridges are numbered along the chain shown (N, C = ends). Roman numbers before positions name the chains, in order. [ ]: non-standard residue; d: D form. Actinocin(9to1) = Cc1c2oc3c(C)ccc(C(=O)[*:1])c3nc-2c(C(=O)[*:2])c(N)c1=O; NMeV = CN[C@H](C(=O)O)C(C)C; Sar = CNCC(=O)O
On the % scale 0 is the no-effect control and ±100 the full control effect; potency means the concentration at half of the fitted maximal effect.

In the experiment the test system is PA-1. Briefly: Confirmatory qHTS for gynecologic anti-cancer compounds from libraries of approved drugs and bioactive compounds. Further: nearly all actives have a fitted effect of over 55% in size. The note with it: gynecologic cancer cell panel viability, ATPlite luminescence, 48 h; series mostly up to 57.6 µM; activity change, negative = viability loss: at the top concentration. In short, it runs like this:
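ATP-based luminescent viability (ATPlite) after 48 h drug treatment at 37 °C, 5% CO2, across 57.5 uM–0.977 nM in 1:3 steps. Cells seeded at 1,000 per well 16 h beforehand; IC50 values computed, HEK 293T as selectivity control.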
Background: qHTS replaces the single test concentration by a dilution series.
`S=c1nc[nH]c2nc[nH]c12`: the Potency was 3.85 µM (active).

As to `C[C@@H](Oc1cc(-c2cnn(C3CCNCC3)c2)cnc1N)c1c(Cl)ccc(F)c1Cl`, the Potency is 6.85 µM (active). In the case of `Cc1cnc(CNC(=O)c2c(=O)c3ccc(N4CCCN(C)CC4)nc3n3c2sc2ccccc23)cn1`, the Potency was 1.11 µM (active). `O=C(NOC[C@H](O)CO)c1ccc(F)c(F)c1Nc1ccc(I)cc1F`: the Potency was 3.85 µM (active). The same measure, in the same setting: the same measure for `Cc1c(NC(=O)OCC2COCCN2)cn2ncnc(Nc3ccc4c(cnn4Cc4cccc(F)c4)c3)c12` (stereo not given): 27.3 µM (active); for `Cc1nc(Nc2n[nH]c3c2CN(C(=O)NC(CN(C)C)c2ccccc2)C3(C)C)c2sccc2n1` (stereo not given): 0.0243 µM (active). Turning to `COc1ccc2c(c1OC)C(=O)O[C@@H]2[C@H]1c2c(cc3c(c2OC)OCO3)CCN1C`, the Potency was 24.3 µM (active). For the compound `CN(C)C1CCN(C(=O)c2ccc(NC(=O)Nc3nc(N4CCOCC4)nc(N4CCOCC4)n3)cc2)CC1`, the Potency was 1.09 µM (active). `CC(C)CC(=O)Nc1n[nH]c2c1CN(C(=O)C1CCN(C)CC1)C2(C)C`: the Potency is 0.172 µM (active). On to `Oc1cn2c(n1)Nc1ccc(Cl)c(Cl)c1C2`, for which the “activity change, negative = viability loss” value is 5.17% [at 19.5 µM]. Consider `CC(C)[C@@H](CS(=O)(=O)C(C)C)N1C(=O)[C@@](C)(CC(=O)O)C[C@H](c2cccc(Cl)c2)[C@H]1c1ccc(Cl)cc1`, for which the Potency is 2.43 µM (active). On to `CCOc1cc2ncc(C#N)c(Nc3ccc(F)c(Cl)c3)c2cc1NC(=O)/C=C/CN(C)C`, for which the Potency is 17.2 µM (active). In the case of `CCN(CC)CCNC(=O)c1c(C)[nH]c(/C=C2\C(=O)Nc3ccc(F)cc32)c1C`, the Potency is 8.91 µM (active).

Regarding `Cc1c2oc3c(C)ccc(C(=O)N[C@@H]4C(=O)N[C@H](C(C)C)C(=O)N5CCC[C@H]5C(=O)N(C)CC(=O)N(C)[C@@H](C(C)C)C(=O)O[C@@H]4C)c3nc-2c(C(=O)N[C@@H]2C(=O)N[C@H](C(C)C)C(=O)N3CCC[C@H]3C(=O)N(C)CC(=O)N(C)[C@@H](C(C)C)C(=O)O[C@@H]2C)c(N)c1=O` (I: T[dV]P[Sar][NMeV] / II: T[dV]P[Sar][NMeV]; ester I:1-I:C, II:1-II:C; linker I:N-II:N via Actinocin(9to1)), the Potency is 0.0968 µM (active). Consider `COCCOc1ccc2c(c1)ncn2-c1ccc2cccc(N3CCC(N)CC3)c2n1`, for which the Potency is 4.85 µM (active). Still for that read-out and setting: the value for `COc1cc2c(c(OC)c1OC)-c1ccc(OC)c(=O)cc1[C@@H](NC(C)=O)CC2` was 0.126 µM (active); that for `O=C(NCC(O)CO)c1ccncc1Nc1ccc(I)cc1F` (stereo not given) was 0.0611 µM (active). `COc1cc2c(NC3CCN(C(C)C)CC3)nc(C3CCCCC3)nc2cc1OCCCN1CCCC1`: the Potency is 17.2 µM (active).

For the compound `CC[C@]1(O)C[C@@H]2CN(CCc3c([nH]c4ccccc34)[C@@](C(=O)OC)(c3cc4c(cc3OC)N(C)[C@H]3[C@@](O)(C(=O)OC)[C@H](OC(C)=O)[C@]5(CC)C=CCN6CC[C@]43[C@@H]65)C2)C1`, the Potency was 0.109 µM (active). With `COc1cc(F)c(F)c(Nc2ccc(I)cc2F)c1NS(=O)(=O)C1(CC(O)CO)CC1` (stereo not given), the “activity change, negative = viability loss” value was -22.7%. For `COc1cccc2cc(-c3nc(C4CCC(C(=O)O)CC4)n4ncnc(N)c34)[nH]c12` (stereo not given), the Potency is 9.68 µM (active). Still for that read-out and setting: the same measure for `Nc1nc(Cl)nc2c1ncn2C1OC(CO)C(O)C1F` (stereo not given): 0.685 µM (active). With `Cc1csc(NC(=O)c2sc3nc4c(c(C(F)(F)F)c3c2N)CCC4)n1`, the Potency is 3.43 µM (active). Still for that read-out and setting: the same measure for `CC(C)C[C@H](NC(=O)[C@H](Cc1ccccc1)NC(=O)c1cnccn1)B(O)O`: 0.0385 µM (active); for `O=c1[nH]c(=O)n([C@H]2C[C@H](O)[C@@H](CO)O2)cc1C(F)(F)F`: 1.93 µM (active). As for `CN1CCCC(n2nc(Cc3ccc(Cl)cc3)c3ccccc3c2=O)CC1` (stereo not given), the Potency is 27.3 µM (active). On the same count and under the same terms, the same measure for `NC(=O)c1cnc(-c2ccc(C3(N)CCC3)cc2)c(-c2ccccc2)c1`: 27.3 µM (active). Same read-out and setting: the same measure for `CCn1cc(-c2ccnc3[nH]c(-c4cccc(CN(C)C)c4)cc23)c(-c2ccc(NC(=O)N(C)C)cc2)n1`: 8.41 µM (active); for `CNC1CCC(N(Cc2cccc(-c3ccncc3)c2)C(=O)c2sc3ccccc3c2Cl)CC1` (stereo not given): 24.3 µM (active).

Turning to `Cn1cc(-c2[nH]c3cc(NC(=O)[C@H](N)C4CCCCC4)cc4c3c2C=NNC4=O)cn1`, the Potency was 8.63 µM (active).

Consider `C[C@@]1(C(=O)Nc2ccc(F)nc2)CCCN1c1nc(Nc2cc(C3CC3)[nH]n2)c2cccn2n1`, for which the Potency was 0.0343 µM (active). Still for that read-out and setting: the value for `Cc1ccc(C(=O)N(CCCN)C(c2nc3cc(Cl)ccc3c(=O)n2Cc2ccccc2)C(C)C)cc1` (stereo not given) was 0.0172 µM (active); that for `COc1cc(N2CCC(N(C)C)CC2)ccc1Nc1ncc(Cl)c(Nc2ccccc2P(C)(C)=O)n1` was 6.11 µM (active); that for `O=C(Nc1cccnc1)N1CCC(Cc2cccc(Oc3ccc(C(F)(F)F)cn3)c2)CC1` was 6.85 µM (active). Take `NS(=O)(=O)c1ccc(Nc2nc(OCC3CCCCC3)c3[nH]cnc3n2)cc1`: the “activity change, negative = viability loss” value is 35.2%. Take `CN(C)C/C=C/C(=O)Nc1cc2c(Nc3ccc(F)c(Cl)c3)ncnc2cc1OC1CCOC1` (stereo not given): the Potency was 9.68 µM (active).

In the case of `CCC(=O)N1CCN(c2ccc(-n3c(=O)ccc4cnc5ccc(-c6cnc7ccccc7c6)cc5c43)cc2C(F)(F)F)CC1`, the Potency was 0.627 µM (active). Consider `CCc1cccc(CC)c1NC(=O)N1Cc2[nH]nc(NC(=O)c3ccc(N4CCN(C)CC4)cc3)c2C1`, for which the Potency was 2.43 µM (active). Regarding `CN1CCN(c2ccc(OC(F)(F)F)c(Nc3ncc4c(n3)-c3c(c(C(N)=O)nn3CCO)CC4)c2)CC1`, the Potency was 0.153 µM (active). For the compound `Cc1cc(Nc2nc(N[C@@H](C)c3ccc(F)cc3)c(C#N)cc2F)n[nH]1`, the Potency is 3.06 µM (active).

These data come from PubChem BioAssay AID1345085 (National Center for Advancing Translational Sciences (NCATS), 2018).
